Outcome and AC50 data for five molecules are collected here from PubChem BioAssay (EPA / NIEHS).

Read-out in assay [1]: Actin alpha 1 (ACTA1), ACTA1 (gene 58)
Description: BSK_MyoF_ACTA1: BioMAP Diversity Plus: MyoF Assay for Actin alpha 1 (ACTA1) Biomarker Activity (AID 2284244). The following applies: primary human lung fibroblasts. An outline of the steps: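 Human lung fibroblast (MyoF system) cultures dosed with test chemical; alpha-SMA measured by ELISA 24 h after dosing, normalized to DMSO control. Cytotoxicity tracked in parallel cultures by SRB total-protein staining.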

Read-out in assay [2]: Interleukin 2 (IL2), IL2 (gene 3558)
Description: BSK_BT_xIL2: BioMAP Diversity Plus: BT Assay for Interleukin 2 (IL2) Biomarker Activity (AID 2284245). The following applies: primary human B cells with PBMC. In outline: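 Human B cell plus PBMC co-culture, 24 h after chemical dosing; secreted IL-2 quantified by Luminex xMAP multiplex, fitted for signal gain against DMSO baseline.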

Read-out in assay [3]: Basic fibroblast growth factor (bFGF), FGF2 (gene 2247)
Description: BSK_MyoF_bFGF: BioMAP Diversity Plus: MyoF Assay for Basic fibroblast growth factor (bFGF) Biomarker Activity (AID 2284246). Particulars: primary human lung fibroblasts. In outline:
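Human lung fibroblast cultures were dosed and measured 24 h later in 96-well format. bFGF biomarker levels quantified by ELISA, with activity fitted in the positive direction against DMSO.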

Read-out in assay [4]: Monokine induced gamma interferon (MIG), CXCL9 (gene 4283)
Description: BSK_KF3CT_MIG: BioMAP Diversity Plus: KF3CT Assay for Monokine induced gamma interferon (MIG) Biomarker Activity (AID 2284248). Particulars: primary human keratinocytes with fibroblasts. An outline of the steps: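 Parallel cultures were stained with SRB (560 nm) to check cytotoxicity. MIG was quantified by ELISA in a primary human skin keratinocyte/fibroblast co-culture 24 h post-dosing, with gain of signal fitted relative to DMSO.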

Read-out in assay [5]: Vascular cell adhesion molecule 1 (VCAM1), VCAM1 (gene 7412)
Description: BSK_BF4T_VCAM1: BioMAP Diversity Plus: BF4T Assay for Vascular cell adhesion molecule 1 (VCAM1) Biomarker Activity (AID 2284249). The following applies: primary human bronchial epithelial cells with fibroblasts. An outline of the steps:
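Human bronchial epithelial cell and dermal fibroblast co-culture exposed 24 h. VCAM-1 measured by ELISA; parallel SRB total-protein staining for cytotoxicity. Fitted in positive direction relative to DMSO.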

Read-out in assay [6]: Collagen I, COL1A1 (gene 1277)
Description: BSK_hDFCGF_CollagenI: BioMAP Diversity Plus: hDFCGF Assay for Collagen I Biomarker Activity (AID 2284250). Particulars: primary human foreskin fibroblasts. In outline:
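Primary human foreskin fibroblasts exposed to chemical for 24 h; Collagen I levels measured by ELISA. Cytotoxicity checked by SRB total-protein staining in parallel cultures.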

Read-out in assay [7]: Interferon-inducible T-cell alpha chemoattractant (ITAC), CXCL11 (gene 6373)
Description: BSK_hDFCGF_ITAC: BioMAP Diversity Plus: hDFCGF Assay for Interferon-inducible T-cell alpha chemoattractant (ITAC) Biomarker Activity (AID 2284251). The following applies: primary human foreskin fibroblasts. An outline of the steps:
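ELISA readout of I-TAC after 24 h chemical exposure; human dermal foreskin fibroblast primary cells. Positive-direction fitting vs DMSO baseline. Parallel SRB total-protein staining (0.1% SRB after 10% TCA fixation, 560 nm) flags cytotoxicity.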

Read-out in assay [8]: Plasminogen activator inhibitor-1 (PAI1), SERPINE1 (gene 5054)
Description: BSK_KF3CT_PAI1: BioMAP Diversity Plus: KF3CT Assay for Plasminogen activator inhibitor-1 (PAI1) Biomarker Activity (AID 2284252). Particulars: primary human keratinocytes with fibroblasts. An outline of the steps: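 Human keratinocyte/foreskin fibroblast co-culture dosed for 24 h; PAI-1 measured by ELISA, fitted in positive direction against DMSO baseline. Parallel SRB total-protein staining (0.1% SRB, 560 nm) assesses overt cytotoxicity.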

Read-out in assay [9]: Monocyte Chemoattractant Protein-1 (MCP1), CCL2 (gene 6347)
Description: BSK_IMphg_MCP1: BioMAP Diversity Plus: IMphg Assay for Monocyte Chemoattractant Protein-1 (MCP1) Biomarker Activity (AID 2284253). The following applies: primary human endothelial cells with macrophages. In outline: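 Human venular endothelial cells co-cultured with macrophages; MCP-1 measured by ELISA 24 hours post-dose and fitted against DMSO. Cytotoxicity monitored by SRB total-protein staining in parallel cultures.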

Read-out in assay [10]: Interleukin-8 (IL8), CXCL8 (gene 3576)
Description: BSK_KF3CT_IL8: BioMAP Diversity Plus: KF3CT Assay for Interleukin-8 (IL8) Biomarker Activity (AID 2284254). The following applies: primary human keratinocytes with fibroblasts. In outline: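 IL-8 by ELISA in primary human skin co-culture (keratinocytes plus fibroblasts) 24 h post-dose, DMSO as baseline. Cytotoxicity assessed in parallel by sulforhodamine B total-protein staining.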

Read-out in assay [11]: Macrophage Inflammatory Protein-1 Alpha (MIP1a), CCL3 (gene 6348)
Description: BSK_IMphg_MIP1a: BioMAP Diversity Plus: IMphg Assay for Macrophage Inflammatory Protein-1 Alpha (MIP1a) Biomarker Activity (AID 2284255). Particulars: primary human endothelial cells with macrophages. In outline:
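Co-culture of human venular endothelial cells and macrophages exposed to compounds for 24 h; MIP-1a measured by ELISA relative to DMSO. Cytotoxicity assessed in parallel cultures by sulforhodamine B total-protein staining at 560 nm.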

Read-out in assay [12]: Plasminogen activator inhibitor-1 (PAI1), SERPINE1 (gene 5054)
Description: BSK_MyoF_PAI1: BioMAP Diversity Plus: MyoF Assay for Plasminogen activator inhibitor-1 (PAI1) Biomarker Activity (AID 2284256).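 As to Outcome: PAI-1 read 24 h after compound addition.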 Particulars: primary human lung fibroblasts. In outline: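 Human lung fibroblasts (MyoF system) were exposed to test chemicals for 24 h, then PAI-1 was quantified by ELISA. Activity was fitted in the positive (signal-gain) direction relative to DMSO vehicle as baseline.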

Read-out in a further assay: CD69, CD69 (gene 969)
Description: BSK_IMphg_CD69: BioMAP Diversity Plus: IMphg Assay for CD69 Biomarker Activity (AID 2284257). Particulars: primary human endothelial cells with macrophages. An outline of the steps:
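Human venular endothelial cells co-cultured with macrophages; CD69 quantified by ELISA 24 h after compound addition. Activity fitted in the positive direction relative to DMSO baseline; cytotoxicity tracked in parallel cultures via SRB total-protein staining.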

Read-out in assay [13]: Monocyte Chemoattractant Protein-1 (MCP1), CCL2 (gene 6347)
Description: BSK_BF4T_MCP1: BioMAP Diversity Plus: BF4T Assay for Monocyte Chemoattractant Protein-1 (MCP1) Biomarker Activity (AID 2284259). The following applies: primary human bronchial epithelial cells with fibroblasts. An outline of the steps:
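Co-culture of bronchial epithelial cells and dermal fibroblasts dosed with chemical; MCP-1 measured by ELISA 24 h later. Activity fitted in positive direction versus DMSO; cytotoxicity checked by SRB staining in parallel cultures.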

Read-out in assay [14]: Intercellular Adhesion Molecule 1 (ICAM1), ICAM1 (gene 3383)
Description: BSK_BF4T_ICAM1: BioMAP Diversity Plus: BF4T Assay for Intercellular Adhesion Molecule 1 (ICAM1) Biomarker Activity (AID 2284260). The following applies: primary human bronchial epithelial cells with fibroblasts. In outline: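 Co-culture of human bronchial epithelial cells and dermal fibroblasts exposed 24 h to chemical; cell-surface ICAM-1 quantified by ELISA. Parallel SRB total-protein staining assessed cytotoxicity; activity fitted relative to DMSO.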

Read-out in assay [15]: Interleukin-8 (IL8), CXCL8 (gene 3576)
Description: BSK_MyoF_IL8: BioMAP Diversity Plus: MyoF Assay for Interleukin-8 (IL8) Biomarker Activity (AID 2284261). The following applies: primary human lung fibroblasts. An outline of the steps:
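IL-8 quantified by ELISA after 24 h compound exposure of primary human lung fibroblasts. SRB staining of parallel cultures flagged cytotoxicity; DMSO served as baseline.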

Read-out in another assay: CD90, THY1 (gene 7070)
Description: BSK_BF4T_CD90: BioMAP Diversity Plus: BF4T Assay for CD90 Biomarker Activity (AID 2284262). Particulars: primary human bronchial epithelial cells with fibroblasts. An outline of the steps:
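Co-culture of human bronchial epithelial cells and dermal fibroblasts, 24 h compound exposure. Cell-surface CD90 measured by ELISA relative to DMSO; parallel SRB total-protein staining for cytotoxicity.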

Read-out in assay [16]: Interleukin-8 (IL8), CXCL8 (gene 3576)
Description: BSK_BF4T_IL8: BioMAP Diversity Plus: BF4T Assay for Interleukin-8 (IL8) Biomarker Activity (AID 2284263). The following applies: primary human bronchial epithelial cells with fibroblasts. An outline of the steps: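 Human bronchial epithelial cells with dermal fibroblasts co-culture; IL-8 measured by ELISA 24 hours after dosing, fitted vs DMSO. Cytotoxicity tracked in parallel cultures by SRB total-protein staining.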

Read-out in assay [17]: Interleukin-1 alpha (IL1a), IL1A (gene 3552)
Description: BSK_BF4T_IL1a: BioMAP Diversity Plus: BF4T Assay for Interleukin-1 alpha (IL1a) Biomarker Activity (AID 2284264). Particulars: primary human bronchial epithelial cells with fibroblasts. In outline: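 Human bronchial epithelial cells co-cultured with dermal fibroblasts, dosed and read at 24 h. Secreted/surface IL-1α quantified by ELISA; gain-of-signal fitted relative to DMSO baseline. Parallel SRB total-protein staining tracked cytotoxicity.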

Read-out in the next assay: Decorin, DCN (gene 1634)
Description: BSK_MyoF_Decorin: BioMAP Diversity Plus: MyoF Assay for Decorin Biomarker Activity (AID 2284265). The following applies: primary human lung fibroblasts. In outline:
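Decorin protein was quantified by ELISA 24 h after chemical addition to primary human lung fibroblasts and analysed as increase over DMSO. Cytotoxicity was tracked in parallel cultures by SRB total-protein staining read at 560 nm.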

What is called AC50 is the concentration giving half of the maximal activity seen.

Several values for one entry are separate records, joined by “and”; a condition that tells them apart may be missing. Equal entries are not always repeated. Where a structure was tested more than once in an assay, its records may differ in their call. Activity calls are given as the source filed them. The calls were made as follows: active = hit-call score of the fitted dose curve at least 0.9, where 1 is the maximum; inactive = score below 0.9.

In the case of `FC(F)=C(F)C(F)(F)C(F)(F)C(F)(F)C(F)(F)C(F)(F)C(F)(F)F`, the result in [1], in [2], in assay [3], in assay [4], in assay [5] and in assay [6] was inactive. The outcome in assay [7], in assay [8], in [9], in assay [10], in [11] and in assay [12] was inactive. In addition, the outcome with CD69, CD69 (gene 969) is “inactive”; in assay [13] it was “inactive”; in assay [14] it was “inactive”; in assay [15] it was “inactive”; with CD90, THY1 (gene 7070), “inactive”; in assay [16] it was “inactive”. Besides, the outcome is “inactive” in assay [17] and “inactive” in the assay with Decorin, DCN (gene 1634).
Take `OCCC(F)(F)C(F)(F)C(F)(F)C(F)(F)F`: the outcome in [1], in assay [2], in [3], in assay [4], in assay [5] and in assay [6] was inactive. The result in assay [7], in [8], in [9], in assay [10], in assay [11] and in assay [12] was inactive. The outcome is “inactive” with CD69, CD69 (gene 969); “inactive” in assay [13]; “inactive” in assay [14]; “inactive” in [15]; “inactive” with CD90, THY1 (gene 7070); “inactive” in [16]. Further, the outcome in assay [17] is “inactive”; in the assay with Decorin, DCN (gene 1634), “inactive”.
Turning to `NCC(F)(F)C(F)(F)C(F)(F)C(F)(F)F`, the result in assay [1], in assay [2], in assay [3], in assay [4], in assay [5] and in assay [6] was inactive. The result in assay [7], in assay [8], in assay [9], in assay [10], in [11] and in [12] was inactive. Moreover, the outcome in the assay with CD69, CD69 (gene 969) was “inactive”; in [13], “inactive”; in assay [14], “inactive”; in assay [15], “inactive”; with CD90, THY1 (gene 7070), “inactive”; in [16] it was “inactive”. Also, the outcome in assay [17] is “inactive”; with Decorin, DCN (gene 1634), “inactive”.
Consider `FC(F)(F)COC(OCC(F)(F)F)OCC(F)(F)F`, for which the outcome in assay [1], in [2], in assay [3], in assay [4], in assay [5] and in assay [6] was inactive. For the same molecule, the outcome in assay [7], in [8], in assay [9], in [10], in assay [11] and in [12] was inactive. The outcome with CD69, CD69 (gene 969) was “inactive”; in assay [13] it was “inactive”; in assay [14] it was “inactive”; in [15], “inactive”; with CD90, THY1 (gene 7070) it was “inactive”; in [16], “inactive”. Moreover, the outcome in assay [17] is “inactive”; with Decorin, DCN (gene 1634), “inactive”.
With `FC(F)(F)C(F)(F)C(F)(F)C(F)(F)C(F)(F)C(F)(F)I`, the AC50 in assay [1] was 17.8 µM (active) and 30 µM (active); in assay [7], 47.4 µM (active); in assay [12] it was 38.6 µM (active) and 22.2 µM (active). Further, the result in [2], in assay [3], in assay [4], in assay [5], in assay [6] and in assay [7] was inactive. In addition, the outcome in [8] is “inactive”; in [9] it was “inactive”; in [10], “inactive”; in assay [11], “inactive”; with CD69, CD69 (gene 969), “inactive”; in assay [13] it was “inactive”. The outcome in [14] is “inactive”; in assay [15] it was “inactive”; in the assay with CD90, THY1 (gene 7070), “inactive”; in [16], “inactive”; in assay [17] it was “inactive”; with Decorin, DCN (gene 1634), “inactive”.
